# Measurements from the supplement of paper PMC6555819.
# Experiments:
# Assay in all cases: PBM binding z-score (relative to random genomic background probes); higher = stronger binding; sequences stand for … in GC…GCGATTGACAGCGTAGAATGAAGG
# [1] = test system: RARb homodimer (NR concentration 270 nM)
# Method in brief: (§1)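 Binding buffer was PBS pH 7.4 with 2% milk, 0.02% Triton X-100, 1 mM DTT, 0.2 mg/mL BSA and 0.4 mg/ml salmon testes DNA. In it, ligand-free nuclear receptor dimers were incubated 1 h on custom Agilent 4×180K protein-binding microarrays carrying double-stranded probes. Antibodies against each partner (one per run) detected binding, and z-scores were calculated against random background probes after regression normalization of scanned fluorescence.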
# [2] = test system: RARg:RXRa (NR concentration 270 nM, RXRa partner concentration 90 nM)
# Method in brief: as §1
# [3] = test system: RARg homodimer (NR concentration 270 nM)
# Method in brief: as §1
# [4] = test system: RXRa DBDmut IVT, anti-RXR (DBD mutation: RXRa K156A/R161A, NR concentration 90 nM)
# Method in brief: as §1
# [5] = test system: RXRa homodimer (NR concentration 180 nM)
# Method in brief: as §1
# [6] = test system: THRa:RXRa (NR concentration 90 nM, RXRa partner concentration 90 nM)
# Method in brief: as §1
# [7] = test system: THRa homodimer (NR concentration 90 nM)
# Method in brief: as §1
# [8] = test system: VDR:RXRa (NR concentration 270 nM, RXRa partner concentration 90 nM)
# Method in brief: as §1
# [9] = test system: VDR homodimer (NR concentration 270 nM)
# Method in brief: as §1
Sequence,PBM binding z-score [1],PBM binding z-score [2],PBM binding z-score [3],PBM binding z-score [4],PBM binding z-score [5],PBM binding z-score [6],PBM binding z-score [7],PBM binding z-score [8],PBM binding z-score [9]
CCTGCTAGATCAATGGTCAGCTAAAGCAGCTCGC,-0.343,-0.647,-0.492,0.00874,-0.596,-0.908,-1.01,-0.615,-0.711
GCGACTGGGGCATCAGCAGGTTAACATAACTTAA,1.03,1.09,0.785,-0.118,0.5,1.04,-0.291,0.126,-0.312
ATATGTAGGTTAGCTGGGGTCATTGAGACTAGGC,3.66,4.03,2.91,1.82,5.63,4.83,3.21,5.95,5.12
CGTCCAACGTCATAGGAGGTCAGTGAAGACAGAT,2.87,1.79,2.24,0.609,1.59,3.15,0.654,2.06,1.02
CCTACTGGGCCATCAGGTCATCGATATCAACGTT,2.83,2.31,2.29,0.257,1.58,3.45,3.33,1.77,1.24
ACAGACAGGTGAGTGAAGGTAACTCTGCTGGACG,0.091,0.24,0.455,-0.298,0.622,1.52,-0.492,-0.344,-0.195
ATCGAAAGGTCGTGAGGTGAGTCTACAGAAAGGC,3.17,4.64,3.92,1.06,5.19,3.48,1.43,3.66,1.09
CAAACTAGGTCACGAAAGGTCATAGTCGAATGAC,5.66,7.6,8.4,2.64,8.01,5.09,2.8,6.92,3.75
ATCGAAATGTCGAGGTGAGTATAGAGAAAGGGAA,-0.158,0.381,0.595,-0.737,0.198,1.24,0.217,-0.253,-0.583
CGAACTAGGTCATCCAGGGCAGTGAATACATTGA,3.48,4.41,5.14,2.14,2.97,3.78,1.25,5.26,2.25
GCTTACGTGTCAAAGGTTATAGCATGAATAGAAT,1.28,3.21,1.5,0.885,4.41,1.81,-0.725,2.29,-0.00185
CATACAGGGTCAGCTAGGCTAGAGTAGGGACGGC,3.04,4.09,4.3,1.33,3.94,2.84,1.02,3,1.04
CGAACTAGGTCATTGACAGGATAGTGAATAGTAA,2.38,3.62,3.86,2.34,2.55,2.57,0.521,1.64,0.957
ATCTCTAGGTAAATATAGTTCAGTGAATGCAAAT,1.1,1.03,1.14,0.551,0.623,1.05,0.0877,1.44,1.2
CCTACCGGGCCAAGGTCATTGATCAGTCAAAGCA,3.48,3.89,3.32,0.804,3.5,3.58,2.77,3.22,3.08
TCTCGTTGGTCAAAGGTCACACACTCGAAATGCG,5.23,7.05,6.09,1.99,8.17,4.2,2.63,5.25,2.94
CGAACTAGGTCATTAACAGGACAGTGAATAGTAA,2.34,4.13,4.05,2.35,2.29,2.76,0.884,1.77,1.15
ACGTACGGGTCAACGAGGTTATAGCACGCGTATA,3.58,5.69,5.07,2.07,6.3,4,0.75,7.49,3.93
AGAACGAGGGCAATGAGTTGATAGTACGGGTGGC,1.2,1.3,1.61,2.24,0.933,0.88,-0.483,5.53,3.56
TCTTGCAGGCCAGAGGGTCACTCAAGAGGTACGG,2.73,2.73,2.38,0.074,2.37,1.79,-0.22,1.7,0.546
GGAACGAGGGCACTCGAGTTGATAGCATGGCGAT,0.585,0.902,1.45,2.21,0.67,2.41,-0.47,2.64,1.75
ACTAGCAGGCCAAGTCTGGGTCACTCAAACAAAG,2.36,2.25,1.48,-0.171,0.902,2.35,0.768,0.77,0.0682
AGTCAAAGTTCATCTAGGCAACGTAAGATATGCT,3.91,5.49,6.04,4.78,4.97,2.22,-0.142,4.9,4.64
CGAACGAGGACATGAGTTGATAGCAAATGCCGAT,0.159,0.527,1.16,1.52,0.107,2.23,1.28,0.112,0.998
